Results reported in PubChem BioAssay AID602393 (Broad Institute, 2012).
Hit rate of the full screen: of about 350,000 compounds, about 7,000 (2%) were called active. Cut-off read from the data, not from the text of the source: active = activation above about 40%; inconclusive = no clear call, values can overlap the other calls; inactive = below that. The list comes from a sample in which actives are over-represented; it also holds similar structures and randomly drawn compounds.

Test: Bmi1 luciferase reporter increase in mESCs, primary screen, esBAF inhibitor project, mouse ES cells, Bmi1 luciferase knock-in, single point (AID 602393);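 note: 0% = median of the plate's neutral control wells and 100% = double that signal; a rise in the Bmi1 reporter signal indicates esBAF inhibition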
Settings: 24 h, at 12.5 µM, stronger effect = higher value, 100% = twice the neutral-well signal
In the case of CC(C)NC(=O)N(C)C[C@@H]1Oc2c(cccc2N(C)C)C(=O)N([C@@H](C)CO)C[C@H]1C, the reporter increase is reported as -5.01% (inactive).
For COc1cccc(-c2cnc3c(c2)C(=O)N([C@H](C)CO)C[C@@H](C)[C@H](CN(C)Cc2ccc(F)cc2)O3)c1, the reporter increase was 1.81% (inactive).
With COc1ccc(C(=O)CCC(=O)Nc2cccnc2)c(OC)c1 the reporter increase was -1.7% (inactive).
With COc1cccc(CNc2nc3nc4c(c(=O)n3[nH]2)CCC4)c1 the reporter increase was -1.38% (inactive).
With C[C@H](CO)N1C[C@H](C)[C@@H](CN(C)Cc2ccncc2)Oc2ccc(NS(=O)(=O)c3ccc(Cl)cc3)cc2CC1=O the reporter increase was 4.09% (inactive).
In the case of C[C@@H]1CN([C@H](C)CO)C(=O)c2cc(NC(=O)Cc3ccccc3)ccc2O[C@@H](C)CCCCO[C@H]1CN(C)C(=O)Cc1ccccc1, the reporter increase is reported as 4.79% (inactive).
For O=C(Nc1cccc2ccccc12)c1onc2c1CCCC2, the reporter increase was 68.2% (active).
For COc1ccc(/C=N/Nc2ccccc2C(=O)O)cc1, the reporter increase was -28.7% (inactive).
In the case of O=C(COC(=O)c1cc(=O)[nH]c2ccccc12)NCc1cccc(Cl)c1, the reporter increase is reported as -2.45% (inactive).
In the case of CN(C)C(=O)CCc1ccc2c3c([nH]c2c1)[C@]1(CCc2ccccc2)[C@@H](C(=O)N2CCCCC2)C[C@H](CC(=O)NCCC2=CCCCC2)C(=O)N1CC3, the reporter increase is reported as 67.9% (active).
For COCC#Cc1cnc2c(c1)C(=O)N([C@H](C)CO)C[C@H](C)[C@@H](CN(C)C(=O)Nc1cc(F)ccc1F)O2, the reporter increase was 6.3% (inactive).
For CCCC(=O)Nc1nc2ccc(NC(=O)c3c(F)c(F)c(OC)c(F)c3F)cc2s1, the reporter increase was -33% (inactive).
For COC(=O)c1c(-c2ccc(C)cc2)csc1N, the reporter increase was 0.96% (inactive).
With COc1ccccc1CSc1nc2ccccc2[nH]1 the reporter increase was 69.6% (active).
With CO[C@@H]1CN(C)C(=O)c2cc(NC(=O)C3CC3)ccc2OC[C@H](C)N(Cc2ccc(F)cc2)C[C@@H]1C the reporter increase was -2.84% (inactive).
In the case of c1ccc(-c2csc(N3CCc4ccccc4C3)n2)cc1, the reporter increase is reported as 21.9% (inactive).
With Cc1ccc(S(=O)(=O)N(C)C[C@@H]2Oc3c(NS(C)(=O)=O)cccc3C(=O)N([C@@H](C)CO)C[C@H]2C)cc1 the reporter increase was -2.2% (inactive).
For C[C@@H]1CCCCO[C@@H](CN(C)C(=O)C2CCCCC2)[C@H](C)CN([C@H](C)CO)C(=O)c2cc(NC(=O)CCC(F)(F)F)ccc2O1, the reporter increase was 15.7% (inactive).
In the case of C[C@H](CO)N1C[C@H](C)[C@@H](CN(C)CC2CC2)OCCCC[C@H](C)Oc2ccc(NC(=O)Nc3ccccc3)cc2C1=O, the reporter increase is reported as 2.38% (inactive).
In the case of Cc1ccc(-c2ccc3c(c2)O[C@H](CN(C)C(=O)Nc2ccccc2)[C@@H](C)CN([C@@H](C)CO)S3(=O)=O)cc1, the reporter increase is reported as -1.56% (inactive).
In the case of C[C@H](O)C#Cc1cnc2c(c1)C(=O)N([C@H](C)CO)C[C@H](C)[C@H](CN(C)C(=O)c1ccc(F)cc1)O2, the reporter increase is reported as 0.158% (inactive).
In the case of Cc1noc(C)c1CCC(=O)N1CCCC(CO)(Cc2ccccc2)C1 (stereo not drawn), the reporter increase is reported as 73.8% (active).
With O=C(NNC(=O)c1csc(-c2cccnc2)n1)Nc1ccc(Cl)cc1 the reporter increase was 0.726% (inactive).
In the case of CCC1C(=O)NCCN1C(=O)c1ccc2nc(Cc3ccc(OC)cc3)oc2c1 (stereo not drawn), the reporter increase is reported as 0.998% (inactive).
In the case of O=C(NCCc1ccc(F)cc1)c1ccc2nccnc2c1, the reporter increase is reported as -17.6% (inactive).
In the case of COc1ccc(-c2ccc3c(c2)[C@@H]2[C@@H](CCN2S(=O)(=O)c2ccccc2F)[C@H](CO)N3)cc1, the reporter increase is reported as -0.198% (inactive).
For COC(=O)C[C@@H]1CC[C@H]2[C@H](COc3ccc(NC(=O)c4cccs4)cc3C(=O)N2C)O1, the reporter increase was 2.44% (inactive).
For Cc1ccccc1Nc1nc(-c2cccnc2)cs1, the reporter increase was 71.3% (active).
In the case of COc1ccccc1-c1c(C)nn2c(C)c(C(C)=O)cnc12, the reporter increase is reported as -4.24% (inactive).
For COc1cccc(NC(=O)N(C)C[C@H]2Oc3ncc(C4=CCCCC4)cc3C(=O)N([C@H](C)CO)C[C@H]2C)c1, the reporter increase was 6.32% (inactive).
For Cc1ccc(-n2c(SCC(=O)N3CCC(C(=O)O)CC3)nc3ccccc3c2=O)cc1C, the reporter increase was 42% (active).
For O=C(C1CCC1)N1C[C@H]2[C@@H](c3ccccc31)[C@H](CO)N2C(=O)Nc1cccc(F)c1, the reporter increase was -1.72% (inactive).
With CCN1C(=O)/C(=C2\SC(N3CCCCC3)=NC2=O)c2ccccc21 the reporter increase was 65% (active).
For C[C@@H]1CN([C@H](C)CO)C(=O)Cc2cc(NC(=O)C3CCCCC3)ccc2O[C@@H]1CN(C)S(C)(=O)=O, the reporter increase was -5.11% (inactive).
For COCC#Cc1cnc2c(c1)C(=O)N([C@H](C)CO)C[C@@H](C)[C@@H](CN(C)C(=O)Nc1cccc(F)c1)O2, the reporter increase was -0.578% (inactive).
With CC(C)NC(=O)N(C)C[C@H]1OCCCC[C@H](C)Oc2ccc(NC(=O)Nc3ccc4c(c3)OCO4)cc2C(=O)N([C@H](C)CO)C[C@@H]1C the reporter increase was 4.2% (inactive).
In the case of O=C(c1c(Cl)nc2sccn12)N1CCCc2ccccc21, the reporter increase is reported as -5.89% (inactive).
For C[C@H]1CCCCO[C@@H](CN(C)Cc2ccc(C(=O)O)cc2)[C@@H](C)CN([C@@H](C)CO)C(=O)c2cc(NS(C)(=O)=O)ccc2O1, the reporter increase was -4.29% (inactive).
With Cc1c(NC(=O)c2c([N+](=O)[O-])cnn2C)c(=O)n(-c2ccccc2)n1C the reporter increase was -3.74% (inactive).
In the case of Fc1ccc2cnc(-c3ccccc3)cc2c1, the reporter increase is reported as 58.8% (active).
For COc1ccccc1-c1cccc(-c2nc(C(=O)N3CCN(C)CC3)cc3c2[C@H](CCO)N([S@@](=O)C(C)(C)C)C3)c1, the reporter increase was -0.462% (inactive).
In the case of Cc1ccc(C)c(NC(=O)c2ccc(OC(=O)c3ccco3)cc2)c1, the reporter increase is reported as 5.84% (inactive).
In the case of CC(C)NC(=O)N[C@H]1C=C[C@H](CC(=O)NCCN2CCCC2)O[C@@H]1CO, the reporter increase is reported as -2.39% (inactive).
In the case of CNC[C@H]1OCCCC[C@H](C)Oc2ccc(NS(C)(=O)=O)cc2C(=O)N([C@@H](C)CO)C[C@H]1C, the reporter increase is reported as 3.58% (inactive).
With C[C@@H]1CN([C@H](C)CO)C(=O)c2ccccc2-c2ccccc2CO[C@H]1CN(C)C(=O)CCC(F)(F)F the reporter increase was -0.31% (inactive).
With COCCCN1C(=O)c2ccc(C(=O)OCC(=O)NCc3ccccc3OC)cc2C1=O the reporter increase was -0.788% (inactive).
With C[C@H](CO)N1C[C@H](C)[C@@H](CN(C)Cc2ccccn2)Oc2ncc(-c3cccc(F)c3)cc2C1=O the reporter increase was 0.648% (inactive).
For O=C(CN1CCCCCC1)Nc1ccc(Cl)cc1F, the reporter increase was -12.4% (inactive).
